# PfHsp90 yeast 2 = inhibits growth of yeast expressing Plasmodium falciparum Hsp90; AID 504621; inhibition, % at 9.4 µM; hit rate 0.32% among 310,000; S. cerevisiae expressing PfHsp90, BacTiter-Glo ATP, 48 h; yeast lacking PDR1 and PDR3 efflux regulators;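 active = every replicate shows inhibition above about 80%, whatever the replicate mean, limit read from the data; inconclusive = mean inhibition reaches the set limit but some replicate falls short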;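 note: 0% = DMSO neutral controls and 100% = 20 µM radicicol positive controls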
# TIM10 inh = inhibits growth of TIM10 yeast strain; S. cerevisiae TIM10 strain growth, BacTiter-Glo luminescence, 24 h; inhibition, % at 10 µM; hit rate 1.4% among 330,000; AID 463195;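 active = inhibition of 40% or more at the single tested concentration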;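 note: wild-type TIM10 isogenic control strain grown at permissive 25 °C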
# SKKanGAS inh = SKKanGAS growth inhibition | S. pyogenes SKKanGAS, kanamycin growth, BacTiter-Glo, 6 h | inhibition, % at 7.5 µM | hit rate 1.3% among 300,000 | AID 1662;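 active = mean replicate score, as percent of positive control median, at least 50; inconclusive = mean below 50 but one replicate at or above 50; inactive = mean and every replicate below 50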;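 note: strain carries kanamycin resistance gene driven by streptokinase promoter and grows in 40 µg/ml kanamycin; loss of luminescence reflects streptokinase promoter inhibition or plain growth inhibition; 0% = median of DMSO wells and 100% = positive control at its reference dose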
# tim23-1 inh = inhibits growth of tim23-1 mutant yeast; S. cerevisiae tim23-1 growth, BacTiter-Glo luminescence, 24 h; inhibition, % at 20 µM; hit rate 1.3% among 330,000;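 active = growth inhibition of the mutant yeast at or above 50%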;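 note: temperature-sensitive mutant grown at 25 °C; plate controls were DMSO-treated mutant yeast for no effect and medium wells lacking yeast for full effect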
# NALP1 yeast inh = inhibitors of NALP1 inflammasome in yeast; AID 2071; inhibition, % at 10 µM; S. cerevisiae NALP1/ASC/caspase-1 growth, X-gal OD620, 72 h; hit rate 0.61% among 280,000; in the data active = inhibition mostly above about 24%, no sharp cut-off; inactive = mostly below about 32%
# tim10-1 inh = growth inhibitors of tim10-1 mutant yeast | hit rate 2.2% among 330,000 | inhibition, % at 20 µM | S. cerevisiae tim10-1 ts strain growth, BacTiter-Glo, 24 h;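 active = inhibition of at least 40%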;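 note: mutant grown at 25 °C; 0% = DMSO wells with yeast and 100% = wells holding no yeast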
# tim10-1 confirm = confirmation of tim10-1 mutant yeast growth inhibitors; AID 463213; shares compounds with tim10-1 inh; inhibition, % at 20 µM; S. cerevisiae tim10-1 ts strain growth, BacTiter-Glo, 24 h; hit rate 56% among 7,400;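 active = inhibition of yeast growth at or above a set limit in either of two repeat tests at 20 µM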;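 note: tim10-1 mutant grown at permissive 25 °C to find synthetic lethal compounds; 0% = DMSO yeast wells and 100% = medium wells without yeast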
# tim10 confirm = TIM10 yeast growth inhibition, confirmed | shares compounds with TIM10 inh | S. cerevisiae tim10 strain growth, BacTiter-Glo luminescence, 24 h | inhibition, % at 10 µM | hit rate 63% among 4,600 | AID 463215;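 active = inhibition of yeast growth at or above a set limit in either of two replicates at 10 µM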;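 note: this counterscreen used the strain with wild-type TIM10; 0% = yeast with DMSO and 100% = medium wells lacking yeast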
# An asterisk follows results filed as active; u = inconclusive; x = no result given. Sampled rows, rich in hits. Any-hit rate of the full collection: about 4.8%.
SMILES,PfHsp90 yeast 2,TIM10 inh,SKKanGAS inh,tim23-1 inh,NALP1 yeast inh,tim10-1 inh,tim10-1 confirm,tim10 confirm
N#C/C(=C\c1ccccc1)C(=O)Nc1cc(S(=O)(=O)N2CCOCC2)ccc1N1CCCC1,2.4,49.5*,4.5,49.4,35.0,52.3*,32.5*,23.6
O=C(Nc1ccc(OC(F)F)cc1)Nc1cccc(C(F)(F)F)c1,16.9,63.3*,59.5*,43.5,-4.3,57.2*,51.4*,52.3*
CC(C)c1onc(C(=O)Nc2cccc(Cl)c2)c1[N+](=O)[O-],-6.6,41.4*,6.0,36.8,5.5,45.0*,36.8*,39.0*
O=C(CCl)NC(=O)NC12CC3CC(CC(C3)C1)C2,16.1,x,-0.4,x,81.5,x,x,x
CC(C)n1nc(C(=O)OCC(=O)N(C)C2CCS(=O)(=O)C2)c2ccccc2c1=O (stereo not given),-29.5,6.9,-3.1,-0.4,-19.8,-1.7,x,x
CCCCNC(=S)NNC(=O)c1cc(-c2ccncc2)nc2ccccc12,-6.7,18.5,-0.4,27.3,0.1,29.9,x,x
CCOCCCNC(=S)N1CCN(c2nc(-c3ccccc3)cs2)CC1,-4.5,8.4,-3.5,33.8,8.3,19.1,x,x
Cc1nn(Cc2ccc(Cl)cc2Cl)c(C)c1NC(=O)c1sc2ccccc2c1Cl,-2.2,-2.1,10.7,-9.1,13.7,3.3,x,x
Cc1ccccc1OCC(=O)N/N=C/c1ccc([N+](=O)[O-])o1,-12.3,41.6*,2.9,45.5,29.6,44.6*,35.1*,22.8
Cc1ccc2nc(-c3ccccc3)c(CN3CCN(c4ccccc4F)CC3)n2c1,-16.6,50.6*,-4.8,49.4,24.9,56.0*,42.3*,37.2*
CCc1ccc(C(C(=O)NC(C)(C)CC)N(Cc2ccco2)C(=O)Cn2nnc3ccccc32)cc1 (stereo not given),13.1,0.4,18.1,11.7,13.2,25.3,x,x
CC1CCCN(C(=O)c2ccc([N+](=O)[O-])o2)C1 (stereo not given),2.1,45.9*,-1.8,40.9,0.3,56.9*,40.2*,40.2*
Cc1cc(=O)[nH]c(N/N=C/c2c(C)nn(-c3ccccc3)c2C)n1,2.7,-6.2,-0.7,3.6,-2.0,4.1,x,x
C[C@@H](NC(=O)Cn1cnc2c(OCc3ccccc3)ncnc21)c1cccc2ccccc12,-3.0,0.2,x,8.3,x,13.1,x,x
O=[N+]([O-])c1ccc(-c2nc(-c3cccs3)c(-c3cccs3)[nH]2)cc1,-5.8,68.8*,u,15.0,8.0,64.5*,52.0*,60.8*
O=C(CSc1nnc2n(C3CCCCC3)c(=O)c3ccccc3n12)OC1CCCCC1,19.4,7.3,0.9,18.0,10.7,13.6,x,x
Cc1ccc2c(c1)C1CN(C)CCC1N2C(=O)c1cccc(S(=O)(=O)N2CC(C)CC(C)C2)c1 (stereo not given),16.8,55.0*,-3.6,24.9,7.4,46.7*,42.5*,38.3*
Cc1cc(Cl)c2oc(C(=O)N3CCCCC3CCN3CCCC3=O)c(C)c2c1 (stereo not given),13.2,16.7,3.6,33.5,10.7,35.4,x,x
N/C(=N\OC(=O)c1ccco1)c1ccc(Cl)cc1,-4.0,53.9*,-1.3,49.2,4.0,47.5*,47.2*,22.7
C=C1CCC[C@]2(C)C[C@H]3OC(=O)C(CN4CC(C)OC(C)C4)[C@H]3C[C@@H]12 (stereo not given in full),7.6,40.1*,-4.7,42.9,-6.4,42.5*,31.2*,36.8*
O=C(NC(=S)Nc1nc2ccccc2s1)c1cccs1,-3.3,32.7,5.1,24.1,39.4,30.3,x,x
NC(=O)/C=C\C(=O)Nc1cccc(C(F)(F)F)c1,97.2*,55.8*,-15.6,31.4,61.3*,60.6*,54.9*,66.2*
CCC(=O)N(Cc1ccco1)c1nc(C(=O)Nc2ccc(Cl)cc2)c(C)s1,4.5,44.0*,-3.3,34.8,x,45.9*,35.4*,37.5*
CCSC1=NC(C)(C)C=C(/C=C/c2ccc(Cl)cc2Cl)N1,3.3,4.2,-4.7,36.2,16.8,33.7,x,x
CC(=O)N1CCN(c2ccccc2NC(=O)COc2cc(C)ccc2C(C)C)CC1,-6.9,15.1,7.2,37.1,-1.5,29.6,x,x
SMILES,PfHsp90 yeast 2,TIM10 inh,SKKanGAS inh,tim23-1 inh,NALP1 yeast inh,tim10-1 inh,tim10-1 confirm,tim10 confirm
O=C(NCC(c1cccnc1)N1CCOCC1)c1cccs1 (stereo not given),x,-7.3,-1.7,-2.1,26.2,7.0,x,x
Cc1ccc(-c2nn(-c3ccccc3)cc2C=O)o1,14.6,71.7*,-2.5,-40.1,17.9,63.2*,64.5*,70.1*
CCOc1cc(/C=C2\N=C(SCC)SC2=O)cc([N+](=O)[O-])c1OC(C)=O,-20.0,17.5,17.0,6.2,6.2,32.0,x,x
Cc1ccccc1C(=O)O/N=C(\N)c1cccc([N+](=O)[O-])c1,8.8,50.1*,-0.7,47.9,0.1,67.8*,73.9*,48.4*
COc1ccccc1OCC(=O)N/N=C/C=C/c1ccc([N+](=O)[O-])o1,-0.5,47.7*,-18.5,46.4,48.3,67.0*,83.7*,50.8*
COc1ccc(C(=O)C23CC4CC(C2)CC(C(=O)c2ccc(OC)cc2)(C4)C3)cc1,9.3,6.2,6.7,0.2,-9.3,19.2,x,x
Cc1ccc2c(c1)/C(=C/c1ccccc1)C(=O)N2,-99.3,49.3*,-9.6,23.5,25.7,54.6*,38.6*,62.1*
CS(=O)(=O)c1ccc(Sc2nc3ccccc3s2)c([N+](=O)[O-])c1,0.9,41.7*,-2.9,25.8,10.3,45.9*,38.0*,-7.0
Cc1nnc(NC(=O)c2nc(S(=O)(=O)Cc3ccccc3)ncc2Cl)s1,20.5,15.7,6.0,15.0,-6.5,14.8,x,x
Cc1cccc(/C=N/NC(=O)c2cc(C)nc3ccccc23)n1,5.2,0.7,0.2,5.4,-2.9,-16.7,x,x
COc1ccccc1/C=C/C(=O)c1cc(Br)ccc1OC(=O)c1ccco1,-52.8,41.6*,3.0,48.9,x,50.3*,42.0*,0.7
CC(C1CC1)N(Cc1ccccc1)C(=S)Nc1ccccc1 (stereo not given),21.6,41.8*,-11.0,36.0,-9.9,42.4*,30.0,39.8*
N=c1n(Cc2ccc(Cl)cc2)c2ccccc2n1CC(O)COc1ccccc1 (stereo not given),0.6,4.7,11.3,23.3,9.9,15.6,x,x
CNC(=O)c1c(O)c2cccc3c2n(c1=O)CCC3,-8.3,30.7,-0.8,48.7,-0.2,-13.7,x,x
O=C(CN1CCCCCC1)Nc1ccccc1Oc1ccccc1,x,-19.6,-5.5,10.5,16.7,-2.3,x,x
O=C(NC(=S)NCCC1=CCCCC1)c1ccccc1Br,-56.6,45.7*,u,33.5,4.4,43.5*,31.0*,41.1*
C/C(=N\NC(=S)NCc1ccccc1)c1ccc(Br)cc1,-1.7,40.0,-4.3,13.2,1.8,49.3*,23.9,31.8*
